Unmarked numbers belong to inactive results. Inconclusive results are not listed. Where a call stands in place of a potency, no number is given. The source made the active and inactive calls. Unless noted, calls follow the shape of the dose curve; as a rule, active = well fitted curve in the direction sought with a large enough effect; inconclusive = small, poorly fitted or top-dose-only effect, or another doubt; inactive = no such curve, though single readings can be large; an effect the other way counts as inactive or inconclusive.
Key:
[1] = target: Cytochrome P450 3A4 (Homo sapiens) (UniProt P08684); assay: qHTS Assay for Inhibitors and Substrates of Cytochrome P450 3A4 (AID 884); also: potency is read from the fitted curve at half-maximal effect; nearly all actives have a fitted effect of over 50% in size
In short: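 Luminescent readout of luciferin produced by CYP3A4 (20 nM) dealkylation of Luciferin-PPXE, 25 uM (its KM). NADPH-driven reaction ran 60 min at RT after 10 min compound preincubation; data scaled to 57 uM ketoconazole as 100% inhibition.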

[2] = target: Cytochrome P450 3A4 (Homo sapiens) (UniProt P08684); assay: qHTS Assay for Activators of Cytochrome P450 3A4 (AID 885); also: nearly all actives have a fitted effect of over 65% in size
In short: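 CYP3A4 activity: Luciferin-PPXE O-dealkylation, 25uM substrate, 200mM KPO4, RT throughout. Read-out is luciferase luminescence; higher values reflect activation.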

[3] = system: Zika virus NS2B-NS3 protease; assay: Primary screen GU AMC qHTS for Zika virus inhibitors (AID 1347154); also: nearly all actives have a fitted effect of over 70% in size
In short: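 Unlinked Zika NS2B hydrophilic domain–NS3 protease complex at 25 nM in 10 mM Tris-HCl pH 8.0, 0.01% Tween 20, with an AMC peptide substrate. Fluorescence change (340/450 nm) over 15 min at room temperature, normalized to controls, fitted to 4-parameter Hill.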

[4] = target: Glucocorticoid receptor (Homo sapiens) (UniProt P04150); assay: GR-GFP Redistribution (AID 450;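 active = compounds whose dose series gives a full or clear partial fitted curve of increased nuclear translocation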; also: potency is read from the fitted curve at half-maximal effect); conditions: U2OS GR-GFP nuclear translocation, laser cytometry, 2 h
[5] = target: Glucocorticoid receptor (Homo sapiens) (UniProt P04150); assay: GR-EFC Redistribution (AID 451; calls by dose curve; also: potency is read from the fitted curve at half-maximal effect); conditions: CHO-K1 GR-EFC translocation, beta-gal luminescence, 2 h
In short: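 CHO-K1 cells expressing nuclear EA and GR-ED fragments of b-gal; compounds titrated up to 46 uM final, 2 h at 37 C. GR nuclear translocation read as complemented b-gal luminescence after 1 h RT detection.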

[6] = target: Mitogen-activated protein kinase 10 (Mus musculus) (UniProt Q61831); assay: JNK3 AlphaScreen Assay (AID 530; active = well fitted curve in either direction with a large enough effect, not every such curve was filed as active;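 also: kinase came from lysate of stimulated human HepG2 cells; signal reports phosphorylation of biotinylated GST-cJun 1-79 at Ser73 with 10 µM ATP; series mostly up to about 57 µM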)
In short: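 Activity was read by AlphaScreen after JNK3-containing HepG2 lysate (cytokine pre-activated) phosphorylated biotinylated GST-cJun with 10 uM ATP at room temperature. Phospho-Ser73 cJun antibody with Protein-A acceptor beads provided detection.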

[7] = target: 3',5'-cyclic-AMP phosphodiesterase 4B (Homo sapiens) (UniProt Q07343); assay: qHTS Assay for Inhibitors of PDE-IV (AID 607; active = well fitted activation curve with a large enough effect in the main read-out, with a control signal flat, not every such curve was filed as active)
In short: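 ACTOne HEK293 cells carry a modified cAMP-gated CNG channel and express endogenous PDE4; plated 1000 cells/well, compounds up to 22.9 uM final. Membrane-potential dye fluorescence (ex 535/em 590) was read; parental cells received 10 uM forskolin + 100 uM RO 20-1724.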

[8] = target: Guanine nucleotide-binding protein G(i) subunit alpha-1 (Homo sapiens) (UniProt P63096); assay: qHTS Assay for Inhibitors of RGS12 GoLoco Motif Activity (Green Fluorophore) (AID 879);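 also: negative values mean loss of peptide binding seen as reduced polarization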
In short: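 A drop in FITC polarization marked displacement of the FITC-tagged RGS12 GoLoco peptide (10 nM) from Gαi1 (50 nM). Compounds were incubated 10 min at room temperature in Tris pH 7.5 buffer containing 150 mM NaCl, 0.1 mM GDP and 0.05% NP40; unlabeled peptide titration served as control.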

[9] = target: Muscarinic acetylcholine receptor M1 (Rattus norvegicus) (UniProt P08482); assay: qHTS Assay for Antagonists of Acetylcholine Muscarinic M1 Receptor: Kinetic Measurement of Intracellular Calcium Response (AID 943);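 also: Fluo-4 calcium signal as peak divided by basal fluorescence over 4 min; series mostly up to about 35 µM; nearly all actives have a fitted effect of over 75% in size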
In short: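 Antagonism measured as reduction of carbachol-evoked (EC80, 100 nM final) calcium flux in rat M1-CHO cells after 10 min compound exposure. Fluo-4 signal read kinetically; ratio of maximal to basal fluorescence.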

[10] = target: Muscarinic acetylcholine receptor M1 (Rattus norvegicus) (UniProt P08482); assay: qHTS Assay for Antagonists of Acetylcholine Muscarinic M1 Receptor: Measurement of IP-One Response (AID 944); also: nearly all actives have a fitted effect of over 75% in size
In short: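 IP1 accumulation measured via TR-FRET between d2-IP1 and Eu-cryptate anti-IP1 antibody after carbachol (200 nM, EC80) stimulation for 30 min; rat M1-transfected CHO cells received compound 10 min before agonist.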

[11] = target: Pyruvate kinase (Leishmania mexicana) (UniProt Q27686); assay: qHTS Validation Assay for Inhibitors of Leishmania Mexicana Pyruvate Kinase (AID 945)
In short: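 Pyruvate kinase activity of E451W LmPYK (0.2 nM) was followed as ATP output after 1 h at room temperature with 0.5 mM PEP and 0.1 mM ADP, detected by PKLight luminescence.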

[12] = target: Pyruvate kinase PKM (Homo sapiens) (UniProt P14618); assay: qHTS Assay for Activators of Human Muscle Pyruvate Kinase (AID 954; active = well fitted curve in the direction sought with a large enough effect, not every such curve was filed as active)
In short: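 A coupled luminescent readout tracked ATP made from ADP by purified PKM2. Final conditions included 0.1 nM enzyme, PEP and ADP at 0.5 and 0.1 mM, pH 7.2 imidazole buffer with BSA, and a one-hour room-temperature reaction.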

[13] = target: Alpha-galactosidase A (Homo sapiens) (UniProt P06280); assay: Counterscreen for Glucocerebrosidase Inhibitors: qHTS Assay for Human alpha-Galactosidase at pH 4.5 (AID 992)
In short: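 Citrate buffer pH 4.5, Tween-20 0.005%. Enzyme 2 nM, substrate 80 uM, 20 min RT. Stop pH 10. Fluorescence Ex 365/Em 440. AC50 by Hill fit.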

[14] = target: alpha-glucosidase (Oryza sativa, rice) (UniProt Q653V4); assay: Counterscreen for Glucocerebrosidase Inhibitors: qHTS Assay for Rice alpha-Glucosidase at pH 5.0 (AID 997)
In short: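 Endpoint fluorogenic assay at pH 5.0: compounds (0.7 nM to 77 uM) titrated against 4 nM rice enzyme and 400 uM 4-MU-alpha-glucoside for 20 min at room temperature; NaOH/glycine stop, read ex 365/em 440 nm, Hill-fitted AC50.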

[15] = target: DNA dC->dU-editing enzyme APOBEC-3G (Homo sapiens) (UniProt Q9HC16); assay: qHTS for inhibitors of Vif-A3G interactions: Validation (AID 588379)
In short: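 Yellow fluorescence (Ex 488, Em 500-530) of Vif-coexpressing HeLa A3G-eYFP cells, scanned by Acumen cytometer, reports blocked A3G degradation. Cells plated at 700/well overnight at 37 deg C before compound addition, then a further overnight compound incubation at 37 deg C.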

3',5'-cyclic-AMP phosphodiesterase 4B (Homo sapiens), sequence (Q07343 whole entry, looked up): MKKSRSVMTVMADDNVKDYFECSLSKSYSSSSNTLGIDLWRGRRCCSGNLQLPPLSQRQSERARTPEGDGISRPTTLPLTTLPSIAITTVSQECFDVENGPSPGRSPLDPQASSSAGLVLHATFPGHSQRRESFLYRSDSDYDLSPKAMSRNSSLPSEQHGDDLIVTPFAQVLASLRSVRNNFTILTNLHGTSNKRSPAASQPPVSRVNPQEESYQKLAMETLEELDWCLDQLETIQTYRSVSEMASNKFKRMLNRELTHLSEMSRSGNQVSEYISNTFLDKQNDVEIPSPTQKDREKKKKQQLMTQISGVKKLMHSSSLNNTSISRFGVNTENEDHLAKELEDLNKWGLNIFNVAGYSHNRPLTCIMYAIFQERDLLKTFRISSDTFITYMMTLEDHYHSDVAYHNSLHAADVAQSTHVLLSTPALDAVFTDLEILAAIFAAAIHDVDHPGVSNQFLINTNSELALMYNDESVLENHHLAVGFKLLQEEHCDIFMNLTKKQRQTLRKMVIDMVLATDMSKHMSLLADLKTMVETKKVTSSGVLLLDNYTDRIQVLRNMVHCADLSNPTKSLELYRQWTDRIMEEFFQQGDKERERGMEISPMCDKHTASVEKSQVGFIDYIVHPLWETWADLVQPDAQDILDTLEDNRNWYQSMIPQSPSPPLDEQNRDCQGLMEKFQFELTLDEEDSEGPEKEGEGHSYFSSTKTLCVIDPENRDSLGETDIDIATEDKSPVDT
Glucocorticoid receptor (Homo sapiens), sequence (P04150 whole entry, looked up, the tested form may be a part): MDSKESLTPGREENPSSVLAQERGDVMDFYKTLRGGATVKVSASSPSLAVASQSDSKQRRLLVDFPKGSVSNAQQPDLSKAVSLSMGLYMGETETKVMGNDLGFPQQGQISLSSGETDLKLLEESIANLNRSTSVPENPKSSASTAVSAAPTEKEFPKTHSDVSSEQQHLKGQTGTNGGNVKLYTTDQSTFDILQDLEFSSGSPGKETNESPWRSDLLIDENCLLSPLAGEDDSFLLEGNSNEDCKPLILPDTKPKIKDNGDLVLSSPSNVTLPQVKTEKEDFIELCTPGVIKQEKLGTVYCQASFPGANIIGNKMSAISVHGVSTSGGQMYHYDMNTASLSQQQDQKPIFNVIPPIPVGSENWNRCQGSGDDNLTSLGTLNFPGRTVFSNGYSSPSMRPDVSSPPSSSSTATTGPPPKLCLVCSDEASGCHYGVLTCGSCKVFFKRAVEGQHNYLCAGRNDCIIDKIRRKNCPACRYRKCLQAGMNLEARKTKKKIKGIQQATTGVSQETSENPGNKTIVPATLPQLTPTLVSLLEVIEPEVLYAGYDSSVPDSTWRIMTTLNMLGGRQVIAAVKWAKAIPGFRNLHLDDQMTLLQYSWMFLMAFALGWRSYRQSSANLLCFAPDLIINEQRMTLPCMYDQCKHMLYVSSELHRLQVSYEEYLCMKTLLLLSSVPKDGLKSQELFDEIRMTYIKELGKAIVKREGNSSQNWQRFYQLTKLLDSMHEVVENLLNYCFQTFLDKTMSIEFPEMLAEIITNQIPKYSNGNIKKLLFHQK
Muscarinic acetylcholine receptor M1 (Rattus norvegicus), sequence (P08482 whole entry, looked up): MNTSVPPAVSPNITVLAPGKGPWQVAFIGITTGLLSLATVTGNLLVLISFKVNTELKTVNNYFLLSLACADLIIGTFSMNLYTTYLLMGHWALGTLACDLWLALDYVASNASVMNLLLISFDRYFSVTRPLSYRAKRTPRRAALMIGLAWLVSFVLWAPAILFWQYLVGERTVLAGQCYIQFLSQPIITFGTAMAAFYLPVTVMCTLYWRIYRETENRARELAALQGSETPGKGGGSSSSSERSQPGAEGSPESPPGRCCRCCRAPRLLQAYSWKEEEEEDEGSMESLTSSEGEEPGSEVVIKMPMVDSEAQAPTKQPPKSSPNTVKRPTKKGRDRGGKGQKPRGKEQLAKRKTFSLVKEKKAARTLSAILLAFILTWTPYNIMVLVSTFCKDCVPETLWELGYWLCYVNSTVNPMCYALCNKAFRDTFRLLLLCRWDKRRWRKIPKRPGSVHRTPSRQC
Cytochrome P450 3A4 (Homo sapiens), sequence (P08684 whole entry, looked up): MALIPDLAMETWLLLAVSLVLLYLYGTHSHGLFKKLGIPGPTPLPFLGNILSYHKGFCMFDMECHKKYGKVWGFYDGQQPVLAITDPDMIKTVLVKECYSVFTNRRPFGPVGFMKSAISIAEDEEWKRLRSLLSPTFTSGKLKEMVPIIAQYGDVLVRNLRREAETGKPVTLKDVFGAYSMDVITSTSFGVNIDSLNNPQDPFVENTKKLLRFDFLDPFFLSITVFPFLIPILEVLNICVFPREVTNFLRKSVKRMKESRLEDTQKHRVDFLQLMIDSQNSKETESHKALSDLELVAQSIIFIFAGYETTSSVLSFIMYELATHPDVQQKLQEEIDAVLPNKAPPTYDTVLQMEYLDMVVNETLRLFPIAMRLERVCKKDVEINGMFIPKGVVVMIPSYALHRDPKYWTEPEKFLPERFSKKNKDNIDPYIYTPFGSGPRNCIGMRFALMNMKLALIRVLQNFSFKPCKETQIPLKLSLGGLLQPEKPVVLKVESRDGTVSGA
Alpha-galactosidase A (Homo sapiens), sequence (P06280 whole entry, looked up): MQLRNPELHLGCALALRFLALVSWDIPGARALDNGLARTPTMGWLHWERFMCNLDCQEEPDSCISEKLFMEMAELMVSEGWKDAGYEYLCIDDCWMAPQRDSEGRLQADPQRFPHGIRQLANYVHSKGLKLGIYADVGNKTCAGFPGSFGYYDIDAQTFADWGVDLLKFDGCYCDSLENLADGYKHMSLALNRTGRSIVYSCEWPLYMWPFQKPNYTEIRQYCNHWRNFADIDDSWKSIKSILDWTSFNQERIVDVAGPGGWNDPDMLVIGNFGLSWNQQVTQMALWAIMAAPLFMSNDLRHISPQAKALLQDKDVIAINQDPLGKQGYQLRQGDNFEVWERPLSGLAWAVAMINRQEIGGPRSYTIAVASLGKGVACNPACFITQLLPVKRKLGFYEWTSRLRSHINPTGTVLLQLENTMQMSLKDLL
Pyruvate kinase PKM (Homo sapiens), sequence (P14618 whole entry, looked up): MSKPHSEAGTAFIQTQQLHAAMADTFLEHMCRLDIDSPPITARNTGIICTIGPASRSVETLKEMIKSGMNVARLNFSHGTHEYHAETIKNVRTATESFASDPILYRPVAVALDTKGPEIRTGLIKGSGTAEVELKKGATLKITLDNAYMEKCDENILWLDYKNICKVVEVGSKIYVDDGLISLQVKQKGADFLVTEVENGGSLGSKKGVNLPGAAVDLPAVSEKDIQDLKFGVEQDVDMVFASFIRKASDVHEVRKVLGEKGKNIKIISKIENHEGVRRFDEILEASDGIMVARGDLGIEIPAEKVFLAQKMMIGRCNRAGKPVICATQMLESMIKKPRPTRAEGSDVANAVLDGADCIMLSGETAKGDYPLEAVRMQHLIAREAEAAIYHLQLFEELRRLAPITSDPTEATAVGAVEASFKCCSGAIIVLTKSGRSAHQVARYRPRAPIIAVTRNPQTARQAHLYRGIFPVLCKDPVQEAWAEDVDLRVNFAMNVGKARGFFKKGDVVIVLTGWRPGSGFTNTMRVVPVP
Guanine nucleotide-binding protein G(i) subunit alpha-1 (Homo sapiens), sequence (P63096 whole entry, looked up): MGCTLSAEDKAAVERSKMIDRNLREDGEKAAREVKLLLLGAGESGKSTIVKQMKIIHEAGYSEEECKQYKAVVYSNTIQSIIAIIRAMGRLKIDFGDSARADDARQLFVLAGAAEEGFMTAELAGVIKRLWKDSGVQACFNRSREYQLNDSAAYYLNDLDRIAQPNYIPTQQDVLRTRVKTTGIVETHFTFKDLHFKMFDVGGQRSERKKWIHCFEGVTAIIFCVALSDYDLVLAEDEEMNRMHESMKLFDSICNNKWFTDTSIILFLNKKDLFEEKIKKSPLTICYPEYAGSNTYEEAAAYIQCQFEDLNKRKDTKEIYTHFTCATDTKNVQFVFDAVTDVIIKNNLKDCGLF
DNA dC->dU-editing enzyme APOBEC-3G (Homo sapiens), sequence (Q9HC16 whole entry, looked up): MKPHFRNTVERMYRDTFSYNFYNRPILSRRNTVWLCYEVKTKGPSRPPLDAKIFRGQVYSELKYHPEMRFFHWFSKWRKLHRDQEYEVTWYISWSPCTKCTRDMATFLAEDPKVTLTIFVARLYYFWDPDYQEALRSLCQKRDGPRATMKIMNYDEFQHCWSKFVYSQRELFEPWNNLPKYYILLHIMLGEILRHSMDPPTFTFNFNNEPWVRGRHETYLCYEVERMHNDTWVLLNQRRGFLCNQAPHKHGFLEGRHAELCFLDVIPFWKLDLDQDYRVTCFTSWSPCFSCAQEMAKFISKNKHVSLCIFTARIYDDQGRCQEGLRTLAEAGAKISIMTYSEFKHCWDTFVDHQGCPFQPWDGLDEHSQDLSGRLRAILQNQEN
Pyruvate kinase (Leishmania mexicana), sequence (Q27686 2-499 E452W): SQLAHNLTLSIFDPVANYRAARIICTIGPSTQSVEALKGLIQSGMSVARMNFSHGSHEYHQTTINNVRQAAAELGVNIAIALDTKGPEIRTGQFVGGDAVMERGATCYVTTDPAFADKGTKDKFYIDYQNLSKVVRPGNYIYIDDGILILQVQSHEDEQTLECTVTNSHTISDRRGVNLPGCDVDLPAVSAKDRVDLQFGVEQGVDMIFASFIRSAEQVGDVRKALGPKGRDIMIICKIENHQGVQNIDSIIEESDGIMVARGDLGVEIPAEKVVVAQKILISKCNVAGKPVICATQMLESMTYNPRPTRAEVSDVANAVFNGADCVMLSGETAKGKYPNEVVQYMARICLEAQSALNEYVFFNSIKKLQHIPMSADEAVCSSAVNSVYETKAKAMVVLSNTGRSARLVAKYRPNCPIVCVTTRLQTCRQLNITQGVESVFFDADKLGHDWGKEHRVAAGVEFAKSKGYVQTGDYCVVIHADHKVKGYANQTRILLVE

Compound	Potency [1]	Potency [2]	Potency [3]	Potency [4]	Potency [5]	Potency [6]	Potency [7]	outcome [8]	Potency [9]	Potency [10]	Potency [11]	outcome [12]	outcome [13]	outcome [14]	Potency [15]
O=C1c2ccccc2C(Cc2ccnc(F)c2)(Cc2ccnc(F)c2)c2ccccc21	15.8 µM (active)	inactive	inactive	–	–	–	–	–	–	–	–	–	–	–	–
C[C@@H]1CNCCN1S(=O)(=O)c1cccc2cnccc12	–	–	inactive	> 46 µM	> 46 µM	inactive	inactive	inactive	inactive	inactive	inactive	inactive	inactive	inactive	inactive
